Assay outcomes deposited in PubChem by National Center for Advancing Translational Sciences (NCATS).
Shiga toxin inh: Shiga toxin inhibition | Vero cells, Shiga toxin protein synthesis inhibition reporter | inhibition, % at 38.7 µM | actives 9.2% (n = 290,000); in the data active = inhibition mostly above about 28%, no sharp cut-off; inactive = mostly below about 43%; also: 0% is about no effect
CHX counter-1: counter-screen hit for Shiga toxin inhibitors, cycloheximide; max response, %; cell reporter, cycloheximide protein synthesis inhibition counterscreen; AID 2314; actives 12% (n = 300,000); in the data active = max response mostly above about 13%, no sharp cut-off; inactive = mostly below about 14%; also: read at 38.3 µM for the half of the compounds with a filed dose; 0% is about no effect
Pf growth 48h: inhibits P. falciparum growth in the first generation, 48 h; AID 504832; Potency, µM (highest dose often 28.7 µM), for inactives: top-dose activity change, negative = inhibition, hits mostly inhibitors; P. falciparum luciferase growth in erythrocytes, 48 h; actives 5.9% (n = 310,000); also: potency is read from the fitted curve at half-maximal effect; % is scaled to controls: 0 for no effect and ±100 for the full control effect
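Parasite viability was followed by luminescence of a genomically integrated firefly luciferase. Cultures held 0.1% parasitemia at 2% hematocrit (final), incubated under 5% CO2 at 37 C.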
Pf growth 96h: P. falciparum growth inhibition at 96 hours; Potency, µM (top dose mostly 28.7 µM), without a hit: at the top dose activity change, negative = inhibition, most hits filed as inhibitors; actives 6.9% (n = 320,000); P. falciparum luciferase reporter growth, 96 h; also: potency is read from the fitted curve at half-maximal effect; % is scaled to controls: 0 for no effect and ±100 for the full control effect
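Infected RBCs, 2% Hct / 0.05% parasitemia final; luciferase-reporter P. falciparum; cpd 96 h, 37 C, 5% CO2; luciferase detection reagent; luminescence.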
CHX counter-2: affects protein synthesis reporter in cycloheximide counter-screen | shares compounds with Shiga toxin inh | Cycloheximide counterscreen, protein synthesis reporter, Shiga toxin assay | Potency, µM (series often up to 38.3 µM), inactives show at the top dose activity (activation), hits mostly activators | actives 3% (n = 510); calls by dose curve; also: potency is read from the fitted curve at half-maximal effect; 0% is about no effect
Numbers without * were called inactive; u = inconclusive; x = no result shown; + = active, no number; [ ] = dose if it differs, or a comment. Hits are enriched below; roughly 21% of the tested compounds scored in any of these assays. Unless noted, calls follow the shape of the dose curve; as a rule, active = well fitted inhibition curve with a large enough effect; inconclusive = small, poorly fitted or top-dose-only effect, or another doubt; inactive = no such curve, though single readings can be large or run the other way.

SMILES	Shiga toxin inh	CHX counter-1	Pf growth 48h	Pf growth 96h	CHX counter-2
CCOC(=O)C1=C(COC(=O)c2ncc(Cl)c(Cl)c2Cl)NC(=O)NC1C (stereo unspecified)	x	x	2%	1%	x
COc1ccc(Cn2nnnc2C(C(C)C)N(Cc2ccco2)Cc2cccs2)cc1 (stereo unspecified)	44*	8	u	79%	0%
CSc1ccc(/C=C(\C#N)C(=O)NC2CCCCC2C)cc1 (stereo unspecified)	27*	8	u	u	3%
Cc1nc(-c2ccccc2)nc2sc(C(=O)c3ccc(F)cc3)c(N)c12	-10	2	36%	74%	x
CCCOc1ccc(CNC(=O)c2ccc3c(c2)N(CC)CCS3)cc1	-2	-1	5%	10%	x
O=C(NCCSc1ccc(Cl)cc1)c1ccc(CN2CCOCC2)cc1	4	2	-19%	-8%	x
COc1cccc(Nc2ncnc3c2cnn3C)c1	16	23	81%	u	x
Cc1ccccc1-c1nnn(CC(=O)Nc2ccc3c(c2)OCO3)n1	-6	8	0%	13%	x
NC(=O)C1CCN(C(=O)C2c3ccccc3C(=O)N3CCc4ccccc4C23)CC1 (stereo unspecified)	46*	1	-2%	-25%	-5%
O=C1c2oc3ccccc3c(=O)c2C(c2cccc(O)c2)N1CCCN1CCOCC1 (stereo unspecified)	9	-3	x	-18%	x
O=C(Cn1c(NCCO)nc2ccccc21)c1ccccc1	+	4	11%	9.3µM*	0%
O=C(COc1ccccc1Cl)N1CCNC1=O	x	x	u	-12%	x
Cc1cc(C)nc(SCc2nc3ccccc3n2C)n1	41*	13	31%	u	8%
Cc1ccc2c(N)[nH]nc2n1	82*	11	43%	-14%	-1%
CC1CC(C)CN(C(=O)C(NS(=O)(=O)c2ccc(Br)s2)c2ccccc2)C1 (stereo unspecified)	+	9	u	58%	1%
CCn1c(O)c(C2=NCCCC2)c2ccccc21	125*	-1	0%	0%	2%
C[N+]1(C)CCN(c2ccccc2)CC1	-7	-3	-34%	u	x
CN(C)C(CNC(=O)CCC(=O)c1ccc(Br)cc1)c1ccccc1 (stereo unspecified)	38*	11	-9%	-2%	-1%
Cc1noc(C)c1COc1ccc(C(=O)OCC(=O)OC(C)(C)C)cc1	15	4	-9%	-24%	x
COc1ccccc1NC(=O)COC(=O)CCC(=O)c1cccs1	x	x	5%	u	x
COc1cccc2c1C(=O)c1c(O)c3c(c(O)c1C2=O)C[C@@](O)(C(=O)CO)C[C@@H]3O[C@H]1C[C@H](N)[C@H](O)[C@H](C)O1	38*	10*	0.15µM*	0.093µM*	0%[76.6 µM]
Cc1ccc(C(=O)NCc2ccc(N3CCN(C(=O)OC(C)(C)C)CC3)cc2)cc1	-22	-1	16%	-14%	x
CCC(C)C1C(C#N)=C(N)OC2=C1C(=O)CC(C)(C)C2 (stereo unspecified)	14*	-2	u	u	-2%
COc1ccc(CNC(=O)CN(C(=O)c2csnn2)c2ccc3c(c2)OCCO3)cc1	43*	9	13%	41%	4%
COC(=O)c1ccc(NC(=O)c2cccnc2)cc1	x	-2	43%	167%	x
SMILES	Shiga toxin inh	CHX counter-1	Pf growth 48h	Pf growth 96h	CHX counter-2
O=C(Cc1c(F)cccc1Cl)N/N=C/c1cccnc1	1	2	u	50%	x
COc1cccc(Oc2ccc(N)cn2)c1	29*	9	36%	3%	1%
Cc1ccccc1CNC(=O)c1ccccc1SCC(=O)NCc1ccco1	x	x	u	-5%	x
Cc1cccc(OCC(=O)O/N=C(\N)c2ccc(Br)cc2)c1	-16	-4	0%	12%	x
COC(=O)c1ccc(-c2ncc(-c3cccc4ccccc34)o2)cc1	34*	2	62%	74%	10µM*
COc1ccc(Br)cc1C(=O)Nc1cccc(NC(=O)c2ccco2)c1	4	-5	-17%	-27%	x
COc1cccc(/C=C/C(=O)c2cccc([N+](=O)[O-])c2)c1	51*	7	9%	25%	0%
CCN(CC(=O)Nc1ccc(NC(C)=O)cc1)C(=O)C1COc2ccccc2O1 (stereo unspecified)	-12	-4	-13%	37%	x
Cc1ccc2[nH]c(=O)c(CN(CCCN3CCOCC3)C(=O)Nc3ccc(Cl)cc3)cc2c1	48*	9	3.7µM*	0%	0%
CC(C)CN1CCN(C(=O)CCc2nnc(Cc3c[nH]c4ccccc34)o2)[C@@H](C)C1=O	36*	17	-19%	-12%	u
CSCCC(NC(N)=O)C(=O)Nc1cccc(C#N)c1 (stereo unspecified)	22	-2	14%	6%	x
CN(C)S(=O)(=O)c1ccc(C(=O)Nc2ccc(CN3CCCC3)cc2)cc1	51*	7	u	x	1%
CCN(CC)S(=O)(=O)c1ccc(NC(=O)CO/N=C(\N)c2ccccc2)cc1	x	x	u	-6%	x
Cc1cc(-c2nnnn2-c2ccc(F)cc2)no1	-5	-2	1%	-2%	x
O=C(ON=C1CCN(c2ccc([N+](=O)[O-])cc2)CC1)c1ccccc1	10	-4	1%	25%	x
Cc1ccc(Oc2nn[nH]n2)cc1	47*	-2	3%	27%	2%
CCn1c(SCC(=O)NC2CC2)nnc1-c1ccc(OC)cc1	1	1	12%	-39%	x
CCc1ccc(NC(=O)c2cnc(N3CCN(c4ccccn4)CC3)c3ccccc23)cc1	50*	13	u	13µM*	2%
COc1cccc2sc(N(CCCN(C)C)C(=O)c3sc4ccccc4c3Cl)nc12	-20	-9	7%	u	x
C=CCNC(=O)c1ccc(Cn2c(=S)[nH]c3cc4c(cc3c2=O)OCO4)cc1	2	-3	9%	143%	x
Cc1noc(C)c1C(=O)Nc1ccc2c(c1)CCC2	73*	8	24%	15µM*	-2%
O=C(CN1CCN(c2ncc(C(F)(F)F)cc2Cl)CC1)NC(=O)NCc1ccccc1	68*	2	1%	-8%	0%
CC(C)c1nc(SCC(=O)NC2CCCC2)c2c(=O)n(C)c(=O)n(C)c2n1	-30	6	-5%	-1%	x
Cc1cc(Cl)ccc1NC(=O)CN1CCC(C(O)(c2ccccc2)c2ccccc2)CC1	122*	-5	u	u	-2%
CNc1snc(C)c1C(=O)OC(C)C(=O)NCc1ccccc1 (stereo unspecified)	x	x	-1%	11%	x
Cc1noc(/C=C/c2ccco2)c1S(=O)(=O)N1CCC(C(=O)N(C)Cc2ccccc2)CC1	40*	13	1.9µM*	8%	u
CN(C)S(=O)(=O)c1cccc(NC(=S)N/N=C/c2ccc(O)c(O)c2O)c1	23	13	4%	10%	x
COc1cccc(/C=C/C(=O)c2cccc([N+](=O)[O-])c2)c1OC	60*	11	-1%	8%	-2%
